According to the supplement of paper PMC9262897, “Low-cost anti-mycobacterial drug discovery using engineered E. coli” (Nature Communications, 2022):
Structures can show the parent of a compound that is named as a salt. ± gives the standard deviation of the averaged measurements.

Legend:
Experiment in all cases: growth (OD600 after 10 h); higher = more growth (less inhibition)
[1] = test system: E. coli TESEC Alr+ wild-type control; conditions: compound 0.1 mM; raw OD600 reference: median of DMSO wells 0.241, cell-free background 0.041
Method: (§1)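 TESEC Mtb Alr E. coli, or the Alr+ wild-type control, in 384-well plates with Prestwick library compounds at 0.1 mM and 1% DMSO, across arabinose induction levels of 1E3 to 1E7 nM. Growth is read as OD600 after 10 h at 37 °C in triplicate biological replicates.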

E. coli TESEC Mtb Alr [2] = conditions: compound 0.1 mM
Method: as §1

E. coli TESEC Mtb Asd = conditions: compound 0.1 mM
Method: (§2)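 TESEC E. coli strains in which the native enzyme is deleted and replaced by arabinose-inducible Mtb Asd, DapB, CysH or TrpD, each grown in its selective medium. Strains were screened against the Prestwick library at 0.1 mM and 1% DMSO in 384-well format at low and high arabinose induction. Growth is read as OD600 after 10 h in triplicate.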

E. coli TESEC Mtb DapB = conditions: compound 0.1 mM
Method: as §2

[3] = test system: E. coli TESEC Alr+ wild-type control; conditions: compound 0.1 mM; raw OD600 reference: median of DMSO wells 0.49, cell-free background 0.052
Method: (§3)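 TESEC Mtb Alr E. coli (ΔaraC ΔtolC ΔentC Δalr ΔdadX, arabinose-inducible Mtb Alr) or the Alr+ wild-type control strain, grown in defined M9-fructose medium without D-alanine in 96-well plates with Prestwick library compounds at 0.1 mM and 1% DMSO. Low Alr induction is 0.1 µM arabinose and high induction is 10 mM arabinose.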

E. coli TESEC Mtb Alr [4] = conditions: compound 0.1 mM; remark: listed apart in the source
Method: as §3

[5] = arabinose 1000 nM, raw OD600 reference: median of DMSO wells 0.294, cell-free background 0.041
[6] = arabinose 10000 nM, raw OD600 reference: median of DMSO wells 0.264, cell-free background 0.041
[7] = arabinose 100000 nM, raw OD600 reference: median of DMSO wells 0.201, cell-free background 0.041
[8] = arabinose 1000000 nM, raw OD600 reference: median of DMSO wells 0.193, cell-free background 0.041
[9] = arabinose 10000000 nM, raw OD600 reference: median of DMSO wells 0.146, cell-free background 0.041
[10] = arabinose induction (level): High, raw OD600 reference: median of DMSO wells 0.331, cell-free background 0.041
[11] = arabinose induction (level): Low, raw OD600 reference: median of DMSO wells 0.417, cell-free background 0.041
[12] = arabinose induction (level): High, raw OD600 reference: median of DMSO wells […], cell-free background 0.041
[13] = arabinose induction (level): Low, raw OD600 reference: median of DMSO wells 0.227, cell-free background 0.041
[14] = arabinose 100 nM, raw OD600 reference: median of DMSO wells 0.413, cell-free background 0.052
[15] = arabinose 10000000 nM, raw OD600 reference: median of DMSO wells […], cell-free background 0.052

C[N+](C)(CCOc1ccccc1)Cc1ccccc1.O=C([O-])c1cc2ccccc2cc1O [Bephenium hydroxynaphthoate]
growth [1]: 0.175 ± 0.0073 | growth (E. coli TESEC Mtb Alr [2]; [5]): 0.266 ± 0.017 | growth (E. coli TESEC Mtb Alr [2]; [6]): 0.207 ± 0.0049 | growth (E. coli TESEC Mtb Alr [2]; [7]): 0.203 ± 0.0078 | growth (E. coli TESEC Mtb Alr [2]; [8]): 0.104 ± 0.0033 | growth (E. coli TESEC Mtb Alr [2]; [9]): 0.134 ± 0.0047 | growth (E. coli TESEC Mtb Asd; [10]): 0.486 ± 0.047 | growth (E. coli TESEC Mtb Asd; [11]): 0.365 ± 0.069 | growth (E. coli TESEC Mtb DapB; [12]): 0.176 ± 0.046 | growth (E. coli TESEC Mtb DapB; [13]): 0.216 ± 0.019 | growth [3]: 0.509 ± 0.023 | growth (E. coli TESEC Mtb Alr [4]; [14]): 0.381 ± 0.016 | growth (E. coli TESEC Mtb Alr [4]; [15]): 0.263 ± 0.0088

C[C@@](Cc1ccc(O)c(O)c1)(NN)C(=O)O [Carbidopa]
growth [1]: 0.225 ± 0.0049 | growth (E. coli TESEC Mtb Alr [2]; [5]): 0.292 ± 0.024 | growth (E. coli TESEC Mtb Alr [2]; [6]): 0.118 ± 0.0053 | growth (E. coli TESEC Mtb Alr [2]; [7]): 0.228 ± 0.048 | growth (E. coli TESEC Mtb Alr [2]; [8]): 0.0919 ± 0.00096 | growth (E. coli TESEC Mtb Alr [2]; [9]): 0.193 ± 0.0067 | growth (E. coli TESEC Mtb Asd; [10]): 0.283 ± 0.11 | growth (E. coli TESEC Mtb Asd; [11]): 0.357 ± 0.04 | growth (E. coli TESEC Mtb DapB; [12]): 0.159 ± 0.016 | growth (E. coli TESEC Mtb DapB; [13]): 0.173 ± 0.018 | growth [3]: 0.499 ± 0.048 | growth (E. coli TESEC Mtb Alr [4]; [14]): 0.375 ± 0.014 | growth (E. coli TESEC Mtb Alr [4]; [15]): 0.257 ± 0.012

C[C@@H]1CN(c2c(F)c(N)c3c(=O)c(C(=O)O)cn(C4CC4)c3c2F)C[C@H](C)N1 [Sparfloxacin]
growth [1]: 0.0414 ± 0.0019 | growth (E. coli TESEC Mtb Alr [2]; [5]): 0.0409 ± 0.0011 | growth (E. coli TESEC Mtb Alr [2]; [6]): 0.0398 ± 0.0002 | growth (E. coli TESEC Mtb Alr [2]; [7]): 0.0433 ± 0.0046 | growth (E. coli TESEC Mtb Alr [2]; [8]): 0.04 ± 0.00078 | growth (E. coli TESEC Mtb Alr [2]; [9]): 0.04067 ± 0.00038 | growth (E. coli TESEC Mtb Asd; [10]): 0.04863 ± 0.0004 | growth (E. coli TESEC Mtb Asd; [11]): 0.0462 ± 0.0031 | growth (E. coli TESEC Mtb DapB; [12]): 0.0488 ± 0.00061 | growth (E. coli TESEC Mtb DapB; [13]): 0.04823 ± 0.00038 | growth [3]: 0.0553 ± 0.0029 | growth (E. coli TESEC Mtb Alr [4]; [14]): 0.0536 ± 0.0018 | growth (E. coli TESEC Mtb Alr [4]; [15]): 0.051 ± 0.00046

CC(Oc1ccccc1)C(=O)N[C@@H]1C(=O)N2[C@@H]1SC(C)(C)[C@@H]2C(=O)O (stereo partly drawn) [Phenethicillin potassium salt]
growth [1]: 0.267 ± 0.018 | growth (E. coli TESEC Mtb Alr [2]; [5]): 0.311 ± 0.019 | growth (E. coli TESEC Mtb Alr [2]; [6]): 0.266 ± 0.0071 | growth (E. coli TESEC Mtb Alr [2]; [7]): 0.223 ± 0.018 | growth (E. coli TESEC Mtb Alr [2]; [8]): 0.19 ± 0.006 | growth (E. coli TESEC Mtb Alr [2]; [9]): 0.139 ± 0.0076 | growth (E. coli TESEC Mtb Asd; [10]): 0.306 ± 0.05 | growth (E. coli TESEC Mtb Asd; [11]): 0.438 ± 0.011 | growth (E. coli TESEC Mtb DapB; [12]): 0.226 ± 0.0034 | growth (E. coli TESEC Mtb DapB; [13]): 0.249 ± 0.02 | growth [3]: 0.482 ± 0.075 | growth (E. coli TESEC Mtb Alr [4]; [14]): 0.398 ± 0.0069 | growth (E. coli TESEC Mtb Alr [4]; [15]): 0.367 ± 0.0061

CS(=O)(=O)c1ccc([C@@H](O)[C@@H](CF)NC(=O)C(Cl)Cl)cc1 [Florfenicol]
growth [1]: 0.0412 ± 0.0009 | growth (E. coli TESEC Mtb Alr [2]; [5]): 0.0406 ± 0.00059 | growth (E. coli TESEC Mtb Alr [2]; [6]): 0.0395 ± 0.0002 | growth (E. coli TESEC Mtb Alr [2]; [7]): 0.04123 ± 0.0004 | growth (E. coli TESEC Mtb Alr [2]; [8]): 0.03917 ± 0.00012 | growth (E. coli TESEC Mtb Alr [2]; [9]): 0.0409 ± 0.00017 | growth (E. coli TESEC Mtb Asd; [10]): 0.054 ± 0.0047 | growth (E. coli TESEC Mtb Asd; [11]): 0.0538 ± 0.0014 | growth (E. coli TESEC Mtb DapB; [12]): 0.0485 ± 0.0014 | growth (E. coli TESEC Mtb DapB; [13]): 0.0488 ± 0.001 | growth [3]: 0.05113 ± 0.00023 | growth (E. coli TESEC Mtb Alr [4]; [14]): 0.05607 ± 0.00047 | growth (E. coli TESEC Mtb Alr [4]; [15]): 0.0524 ± 0.0018

Cc1ccc(/C(=C\CN2CCCC2)c2ccccn2)cc1 [Triprolidine hydrochloride]
growth [1]: 0.223 ± 0.0078 | growth (E. coli TESEC Mtb Alr [2]; [5]): 0.27 ± 0.014 | growth (E. coli TESEC Mtb Alr [2]; [6]): 0.257 ± 0.0035 | growth (E. coli TESEC Mtb Alr [2]; [7]): 0.213 ± 0.017 | growth (E. coli TESEC Mtb Alr [2]; [8]): 0.176 ± 0.0043 | growth (E. coli TESEC Mtb Alr [2]; [9]): 0.141 ± 0.005 | growth (E. coli TESEC Mtb Asd; [10]): 0.264 ± 0.029 | growth (E. coli TESEC Mtb Asd; [11]): 0.427 ± 0.05 | growth (E. coli TESEC Mtb DapB; [12]): 0.165 ± 0.0066 | growth (E. coli TESEC Mtb DapB; [13]): 0.214 ± 0.055 | growth [3]: 0.464 ± 0.026 | growth (E. coli TESEC Mtb Alr [4]; [14]): 0.41 ± 0.0077 | growth (E. coli TESEC Mtb Alr [4]; [15]): 0.368 ± 0.019
